± gives the standard deviation of the averaged measurements. The full ranking holds about 1,900 compounds; the median of “CD40L-induced NF-kB luciferase activity, plate-corrected, relative to DMSO (0) and IKK inhibitor VII (-100) controls” is about 0.032, and the lowest 2% start at about -26. The sample as a whole holds a higher share of the lowest values than the screen did.

For this assay, the system named is BL2-NFkB-Luc. The assay can be described thus: CD40L-induced NF-kB luciferase activity, plate-corrected, relative to DMSO (0) and IKK inhibitor VII (-100) controls (% normalized activity); higher = more NF-kB reporter activity (less inhibition). To be noted: 9.4 µM; stimulus: tCD40L 64 ng/ml; 4.5 h. Here is the method: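 BL2 B cells with a stable NF-kB response-element luciferase reporter (BL2-NFkB-Luc), 384-well. Cells were pre-incubated with compound at 9.4 uM for 1 h at 37 C, then stimulated with 64 ng/ml trimerized CD40L for 4.5 h; luciferase was read with Steady-Glo. Signal was normalised per plate in Genedata (median DMSO neutral control = 0, median IKK inhibitor VII at 50 uM = -100) with Assay Median plate-pattern correction; duplicate plates.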
In the case of `Cc1cc(O)c(C(=O)Cc2csc(C)n2)c(O)c1`, the “CD40L-induced NF-kB luciferase activity” value was 45.9 ± 3.3.
As to `COc1ccc(-c2cc(=Nc3ccc(C)cc3)c3ccccc3o2)cc1`, the “CD40L-induced NF-kB luciferase activity” value is 2.07 ± 3.
As to `COc1ccc(CCCC(=O)O)c(C)c1`, the “CD40L-induced NF-kB luciferase activity” value was 1.85 ± 1.2.
For `COc1cccc(OC)c1C(=O)Nc1nc2ccc([N+](=O)[O-])cc2s1`, the “CD40L-induced NF-kB luciferase activity” value is 3.34 ± 5.3.
For the compound `O=C(/C=C/c1ccco1)Nc1ccccc1C(=O)O`, the “CD40L-induced NF-kB luciferase activity” value was 1.64 ± 1.8.
Consider `CC1(C)O[C@@H]2C[C@H]3[C@@H]4CCC5=CC(=O)C=C[C@]5(C)[C@@]4(F)[C@@H](O)C[C@]3(C)[C@]2(C(=O)CO)O1`, for which the “CD40L-induced NF-kB luciferase activity” value was -31.3 ± 5.1.
On to `CC1(C)O[C@@H]2C[C@H]3[C@@H]4C[C@H](F)C5=CC(=O)CC[C@]5(C)[C@H]4[C@@H](O)C[C@]3(C)[C@]2(C(=O)CO)O1`, for which the “CD40L-induced NF-kB luciferase activity” value was -21.3 ± 0.59.
On to `CCOc1ccc(C(=O)N2CCCC2C(=O)O)cc1` (stereo not given), for which the “CD40L-induced NF-kB luciferase activity” value was 2.22 ± 8.
`O=C(CC1SC(=O)NC1=O)Nc1ccc(Cl)cc1` (stereo not given): the “CD40L-induced NF-kB luciferase activity” value was 2.93 ± 5.1.
Turning to `COc1ccc(C(=O)NCc2cccnc2)cc1`, the “CD40L-induced NF-kB luciferase activity” value was -2.51 ± 0.59.
On to `C[C@]12CCC(=O)C=C1CC[C@@H]1[C@@H]2[C@@H](O)C[C@@]2(C)[C@H]1CC[C@]2(O)C(=O)COC(=O)CCC(=O)O`, for which the “CD40L-induced NF-kB luciferase activity” value is -23.2 ± 7.1.
As to `COC(=O)CSc1nc2ccc(N)cc2s1`, the “CD40L-induced NF-kB luciferase activity” value was 0.507 ± 4.2.
As for `COc1ccc(CC(=O)Nc2cccc(C(=O)Nc3ccccc3C(=O)O)c2)cc1OC`, the “CD40L-induced NF-kB luciferase activity” value is -2.42 ± 3.4.
In the case of `COc1ccc(C2C(=O)c3ccccc3C2=O)cc1`, the “CD40L-induced NF-kB luciferase activity” value came to 0.868 ± 0.29.
Regarding `Nc1c(C(=O)c2ccccc2)oc2ccccc12`, the “CD40L-induced NF-kB luciferase activity” value is 17.3 ± 8.5.
Next, `COc1ccc2[nH]c(=O)c(CN(C(=O)c3ccco3)C(C)C)cc2c1`: 0.241 ± 0.71; `CCOc1ccc(C(NC(C)=O)c2ccc(OC)c(OC)c2)cc1` (stereo not given): 4.36 ± 0.088.
For the compound `COc1ccc(/C=C/C(=O)Nc2ccccc2C(=O)O)cc1OC`, the “CD40L-induced NF-kB luciferase activity” value is -57.1 ± 1.6.
Next, `C/C=C/Cn1c(SC)nc2c1c(=O)[nH]c(=O)n2C`: -0.907 ± 1.9.
Take `COc1cc2oc(-c3ccc(O)cc3)cc(=O)c2c(OC)c1O`: the “CD40L-induced NF-kB luciferase activity” value is 2.41 ± 4.4.
For `CC12CCC(C(=O)N3CCc4ccccc43)(CC1=O)C2(C)C` (stereo not given), the “CD40L-induced NF-kB luciferase activity” value was -7.25 ± 2.2.
Consider `O=C1CCCC(=O)C1=Cc1c[nH]c2ccccc12`, for which the “CD40L-induced NF-kB luciferase activity” value was -7.53 ± 0.79.
Next, `O=C(NC1CCCCC1)c1cc2nc(-c3ccco3)cc(C(F)(F)F)n2n1`: 1.55 ± 1.8; `CCOC(=O)C(=O)N1CCN(c2ccccc2OC)CC1`: -1.99 ± 1.9.
Consider `CCC(=O)O[C@]1(C(=O)CCl)[C@@H](C)C[C@H]2[C@@H]3CCC4=CC(=O)C=C[C@]4(C)[C@@]3(F)[C@@H](O)C[C@@]21C`, for which the “CD40L-induced NF-kB luciferase activity” value was -21.44 ± 0.014.
On to `CCN(CC)C1=C(Cl)C(=O)C(Cl)C12OCCO2` (stereo not given), for which the “CD40L-induced NF-kB luciferase activity” value was -4.69 ± 4.8.
As for `O=C1OC(Nc2ccc3c(c2)OCO3)c2ccccc21` (stereo not given), the “CD40L-induced NF-kB luciferase activity” value turned out to be -15.2 ± 0.48.
`CC(=O)OCC(=O)[C@@]1(O)CC[C@H]2[C@@H]3CCC4=CC(=O)C=C[C@]4(C)[C@H]3[C@@H](O)C[C@@]21C`: the “CD40L-induced NF-kB luciferase activity” value is -43.8 ± 2.2.
The value for `C[C@]12CCC(=O)C=C1[C@H](O)C[C@@H]1[C@@H]2[C@@H](O)C[C@@]2(C)[C@H]1CC[C@]2(O)C(=O)CO` was -8.7 ± 4.6; that for `COCC(C)NC(=O)c1ccc(CN2CCc3ccccc3C2)cc1` (stereo not given) was 7.18 ± 5; that for `CC(C)OC(=O)c1ccc(NC(=O)c2cncc(Br)c2)cc1` was 4.22 ± 5.
The value for `O=C(CC1(O)C(=O)Nc2ccccc21)c1ccccc1O` (stereo not given) was 1.73 ± 4.3; that for `CCC(C)NCCOCCOc1ccc(Cl)c2ccccc12` (stereo not given) was -3.83 ± 0.8.
Turning to `O=C1c2ccccc2N2C(=O)c3ccccc3C2N1Cc1ccco1` (stereo not given), the “CD40L-induced NF-kB luciferase activity” value is -3.98 ± 15.
In the case of `COC(=O)c1ccc(NC(=O)C23CCC(C)(C(=O)O2)C3(C)C)cc1` (stereo not given), the “CD40L-induced NF-kB luciferase activity” value is -0.16 ± 13.
`CC(/C=C1\SC(=O)N(CCCC(=O)O)C1=O)=C\c1ccccc1`: the “CD40L-induced NF-kB luciferase activity” value is -84.08 ± 0.44.
For the compound `CC(C)C1CC(CCNCc2ccc(N(C)C)cc2)(c2ccccc2)CCO1` (stereo not given), the “CD40L-induced NF-kB luciferase activity” value was -4.73 ± 11.
On to `O=C(O)[C@@H](O)c1ccccc1`, for which the “CD40L-induced NF-kB luciferase activity” value is -1.47 ± 0.027.
`C[C@]12CC[C@H]3[C@@H](CCC4=CC(=O)CC[C@@]43C)[C@@H]1CC[C@@H]2C(=O)CO`: the “CD40L-induced NF-kB luciferase activity” value was -4.85 ± 1.2.
For the compound `CCOc1ccccc1C(=O)NCCC(=O)O`, the “CD40L-induced NF-kB luciferase activity” value amounted to -1.43 ± 3.9.
Take `O=C1c2ccccc2C2(c3ccccc3)NCCN12` (stereo not given): the “CD40L-induced NF-kB luciferase activity” value was determined as 1.37 ± 7.
Take `COc1ccccc1/C=C/C(=O)OCCN1CCOCC1`: the “CD40L-induced NF-kB luciferase activity” value was determined as 2.92 ± 4.6.
For the compound `CC1(C)Cc2ccccc2-c2nc(-c3ccccc3)oc(=O)c21`, the “CD40L-induced NF-kB luciferase activity” value worked out at 2.15 ± 0.84.
Next, `CC(=O)OC1c2c(ccc3ccc(=O)oc23)OC(C)(C)C1OC(=O)CC(C)C` (stereo not given): -3.56 ± 6.5; `Cc1ccc(C(=O)NC(=S)NCCCN2CCOCC2)cc1`: 8.31 ± 1.3.
Turning to `COc1ccc2[nH]cc(C3N4CC5(C)CN3CC(C)(C4)C5=O)c2c1` (stereo not given), the “CD40L-induced NF-kB luciferase activity” value is 2.08 ± 1.7.
For `CC(C(=O)O)c1ccc(N2Cc3ccccc3C2=O)cc1` (stereo not given), the “CD40L-induced NF-kB luciferase activity” value was -43.6 ± 2.8.
For `Cc1cnc(N)c2c(=O)oc3ccccc3c12`, the “CD40L-induced NF-kB luciferase activity” value amounted to 41.69 ± 0.28.
Turning to `COc1ccc(CN(CCC(c2ccc(F)cc2)C2CCOC(C)(C)C2)C(=O)c2ccco2)cc1` (stereo not given), the “CD40L-induced NF-kB luciferase activity” value came to -4.2 ± 3.9.
Next, `O=C1OC(c2ccccc2)=C/C1=C/c1cccs1`: 30.9 ± 2.3; `C=CCOC(=O)C1=C(C)NC(=O)NC1/C=C/c1ccccc1OC` (stereo not given): -0.888 ± 0.046; `O=C1OC(c2ccc(O)cc2)(c2ccc(O)cc2)c2ccccc21`: 0.943 ± 1.8.
With `Cc1cc(O)c(C(C)C)cc1C1(c2cc(C(C)C)c(O)cc2C)OC(=O)c2ccccc21`, the “CD40L-induced NF-kB luciferase activity” value is -36.1 ± 2.9.
In the case of `Cc1ccc(S(=O)(=O)NC(C(=O)Oc2cc3oc(=O)cc(C)c3cc2Cl)C(C)C)cc1` (stereo not given), the “CD40L-induced NF-kB luciferase activity” value was -3.08 ± 0.98.
The value for `O=C1[C@@H]2CSCN2C(=O)CN1Cc1ccc(F)cc1` was -0.473 ± 5.9.
As for `COc1cc(C(=O)OCCn2c(=O)c3c(ncn3CCN(C)C)n(C)c2=O)cc(OC)c1OC`, the “CD40L-induced NF-kB luciferase activity” value is -3 ± 1.3.
`CC(=O)C1=C(O)C(=O)N(CC(=O)O)C1c1ccccc1Cl` (stereo not given): the “CD40L-induced NF-kB luciferase activity” value stood at 3.2 ± 3.2.
Turning to `CCOc1cc(C=O)ccc1OCCSc1ccc(C)cc1`, the “CD40L-induced NF-kB luciferase activity” value worked out at 8.64 ± 2.
For the compound `COc1cc(C2CC(=O)NC3=C2C(=O)CC(C)(C)C3)ccc1O` (stereo not given), the “CD40L-induced NF-kB luciferase activity” value was 7.59 ± 2.5.
For `C=C1C2(C(=O)Nc3ccc(SC(F)F)cc3)CCC(C2)C1(C)C` (stereo not given), the “CD40L-induced NF-kB luciferase activity” value is 1.47 ± 2.7.
In the case of `COC(=O)c1ccc(COc2ccc3c(C)c(C)c(=O)oc3c2C)o1`, the “CD40L-induced NF-kB luciferase activity” value is -0.554 ± 5.
With `O=C(Nc1ccc(Oc2c(F)c(F)c(F)c(F)c2F)cc1)OC1CCN2Cc3ccccc3N=C12` (stereo not given), the “CD40L-induced NF-kB luciferase activity” value is -15.2 ± 2.6.
On to `CC(C(=O)O)c1ccc(-c2ccccc2)c(F)c1` (stereo not given), for which the “CD40L-induced NF-kB luciferase activity” value worked out at 2.04 ± 0.53.
`COc1ccc2oc(=O)c(-c3nc(C)cs3)cc2c1`: the “CD40L-induced NF-kB luciferase activity” value amounted to 82.6 ± 9.2.
Next, `CN(CCc1cnn(C)c1)Cc1nc(CC2CC2)no1`: -0.906 ± 0.31.
